# Screening data as filed in PubChem.
# An excerpt weighted towards active compounds, which were near 7.8% of everything screened.
# HCV inh = inhibitors of hepatitis C virus infection; AID 651820; Potency, µM (highest dose often 41.8 µM), inactives show top-dose activity change, negative = inhibition, most hits filed as inhibitors; Huh7.5.1 HCVcc-Cre infection, luciferase reporter, 44 h; 340,000 compounds, 3.4% hits; active = well fitted inhibition curve with a large enough effect; inconclusive = small, poorly fitted or top-dose-only effect, or another doubt; inactive = no such curve, though single readings can be large or run the other way; also: potency is read from the fitted curve at half-maximal effect
#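 Reporter virus HCVcc-Cre (~0.5 moi) infects cells exposed to compound; seeding density 1,000 cells/well with 4 h settling beforehand. Luminescence, 15 sec read, taken 44 h post-infection following a 15 min RT substrate incubation.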
# Lassa entry inh = blocks Lassa virus binding to or entry into cells; Lassa virus pseudotype entry inhibition, cell reporter; Potency, µM (series often up to 37.9 µM), for inactives: top-dose activity change, negative = inhibition, hits mostly inhibitors; 300,000 compounds, 1.2% hits; calls by dose curve; tested in HEK293 cells; also: potency is read from the fitted curve at half-maximal effect; nearly all actives have a fitted effect of over 50% in size
# HCMV antiviral = inhibitors of human cytomegalovirus | HFF cells, HCMV-luciferase reporter, 72 h; stronger effect = lower value | 410,000 compounds, 4.5% hits | activity change, negative = inhibition, % at 57.5 µM; in the data active = activity change below about -60%; inconclusive = no clear call, values can overlap the other calls; inactive = above about -39%
#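 Luciferase read-out from HCMV-luciferase-infected HFFs (MOI 1 PFU/cell) 72 h post infection at 37C; compounds added after 16 h cell attachment; activity normalized between buffer-only basal and Salinomycin (10uM) inhibitor controls.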
# MARV entry inh = blocks Marburg virus binding to or entry into cells; Potency, µM (top dose mostly 37.8 µM), for inactives: at the top dose activity change, negative = inhibition, most hits filed as inhibitors; AID 540276; 300,000 compounds, 1.8% hits; Marburg virus pseudotyped entry inhibition, cell reporter; calls by dose curve; tested in HEK293 cells; also: potency is read from the fitted curve at half-maximal effect
# Vaccinia Venus = inhibitors of vaccinia virus (Venus reporter); Vaccinia virus Venus reporter expression, fluorescence; Potency, µM (highest dose often 36.5 µM), without a hit: at the highest dose activity change, negative = inhibition, usual class: inhibitors; 330,000 compounds, 0.46% hits; calls by dose curve; tested in A549 cells; also: potency is read from the fitted curve at half-maximal effect; nearly all actives have a fitted effect of over 30% in size
# VACV mCherry inh = inhibitors of vaccinia virus infection (mCherry reporter signal). 310,000 compounds, 0.63% hits. Vaccinia virus mCherry reporter infection, fluorescence. Potency, µM (series often up to 36.5 µM), for the others: top-dose activity change, negative = inhibition, usual class: inhibitors; calls by dose curve; tested in A549 cells; also: potency is read from the fitted curve at half-maximal effect; nearly all actives have a fitted effect of over 35% in size
# An asterisk follows results filed as active; i = inactive; ? = inconclusive; . = not tested or not shown; + = active, no number; ! = a repeat was not active; [ ] = dose if it differs, or a comment. % is scaled to controls: 0 for no effect and ±100 for the full control effect.
SMILES,HCV inh,Lassa entry inh,HCMV antiviral,MARV entry inh,Vaccinia Venus,VACV mCherry inh
Cc1cccc(Cl)c1NC(=O)N1CCN(c2ccnc3cc(Cl)ccc23)CC1,?,.,-65*,.,.,.
COc1cc(CC(=O)Nc2cccc(S(=O)(=O)N(C)c3ccccc3)c2)cc(OC)c1OC,10µM*,.,?,.,.,.
C=CCn1c(O)c(N=NC(=S)Nc2ccc(OC)cc2)c2ccccc21,?,?,-72*,?,-30%,-29%
O=C(NCCN1Cc2ccccc2OC(c2ccsc2)C1)c1cncs1 (centres undefined),.,.,.,.,-5%,-11%
C=C[C@@H]1c2c(F)cccc2N(S(=O)(=O)c2ccc(C)cc2)[C@H](c2ccc(C(=O)OC)cc2)C1(C#N)C#N,-14%,.,-36,.,-23%,-12%
COc1cc2ccnc(Cc3cccc(OC)c3OC)c2cc1OC,?,.,-72*,20%[46.1 µM],-21%,-17%
COc1ccc2oc(=O)c(-c3csc(Nc4ccc(O)cc4)n3)cc2c1,11µM*,10µM*,?,?,?,?
CCOc1ccccc1CN1C(=O)c2ccccc2C1C(=O)NC1CCCCCC1 (centres undefined),.,?,-5,?,-2%,-3%
Cc1c(C(=O)Nc2ccc3oc(-c4cccnc4)nc3c2)oc2ccccc12,?,18µM*,-67*,-19%,.,.
O=C(CN(c1cccc([N+](=O)[O-])c1)S(=O)(=O)c1ccccc1)N(Cc1ccccc1)Cc1ccccc1,3%,?,-62*,?,-7%,i
CC(C)(C)C1CCc2c(sc(NC(=O)C3c4ccccc4Oc4ccccc43)c2C(N)=O)C1 (centres undefined),.,-7%[46.1 µM],-23,?,-14%,-18%
O=C(Nc1ccccc1N1CCOCC1)c1ccc([N+](=O)[O-])s1,11µM*,-22%,?,?,7.9µM*,4.5µM*
CC(C)=CCc1c2c(c3occ(-c4ccc(O)cc4)c(=O)c3c1O)C=CC(C)(C)O2,?,.,-106*,.,?,?
CC(=O)C(C(C)=O)c1c(Cl)c(O)c(O)c2c(C(=O)c3ccccc3)coc12,10µM*,7.1µM*,-107*,?,?,i[1.46 µM]
CCCCCc1c(-c2cccc(OC)c2)ncn1CCc1ccccc1OC,.,.,-95*,.,-23%,-22%
CCOC(=O)C1(CCOc2ccccc2)CCN(Cc2ccc3nonc3c2)CC1,10µM*,6%,-14,5%[46.1 µM],-12%,-16%
O=C1CN(S(=O)(=O)c2ccc(Cl)cc2C(F)(F)F)CCN1,13%,3%,-60*,21%[46.1 µM],-7%,2%
COc1ccccc1N1C(N)=NC(N)=NC1(C)C,2%,4%,-22,10%,-17%,i
COCCNC(=O)c1cc(-c2ccccc2)n(CC2CC(c3ccc(OC)cc3)=NO2)n1 (centres undefined),13%,.,-8,.,-9%,16%
CCOC(=O)[C@]12Cc3c(cc(OC)c(OC)c3OC)[C@H]1N(C)C(=O)c1ccccc12,.,.,-39,.,3%,8%
NC(=O)c1ccc(N=Cc2ccc([N+](=O)[O-])s2)cc1,?,?,-97*,?,9%,-8%
O=C1COc2ccccc2N1Cc1c(F)cccc1Cl,-12%,.,-63*,.,.,.
Cc1ccc(S(=O)(=O)N2CCN(C(=O)c3ccc(S(=O)(=O)N4CCCC4)cc3)CC2)cc1,3%,.,11,.,.,.
Cc1ccc(NC(=O)c2ccco2)c(NC(=O)c2ccccc2)c1,?,-2%[46.1 µM],3,12%[46.1 µM],7%,-2%
Cc1nc(NC(=O)/C=C/c2ccccc2)sc1C(=O)Nc1ccc(Cl)cc1,-27%,1%,-23,?,.,.
SMILES,HCV inh,Lassa entry inh,HCMV antiviral,MARV entry inh,Vaccinia Venus,VACV mCherry inh
COc1ccc2nc3cc(Cl)ccc3c(Nc3ccc(O)c(CN4CCN(C)CC4)c3)c2c1,?,?,17,4.5µM*,?,?
O=C(CN1C(=O)COc2ccccc21)Nc1ccccc1F,-8%,.,6,.,.,.
C=CCOC(=O)N[C@H](C(C(=O)OC)=C(C)NCc1ccccc1)c1ccc(Br)cc1,.,.,.,7%[14.2 µM],.,.
CC1=C(C(=O)Nc2ccc(Cl)cc2)C(c2ccccc2)n2ncc(C(=O)Nc3ccccc3)c2N1 (centres undefined),.,?,13,?,-17%,i
Cc1ccc(-n2ncc(C(=O)NCCN3CCC(Cc4ccccc4)CC3)c2C2CCN(C(=O)OC(C)(C)C)CC2)cc1,.,?,+,.,11µM*,?
CC(C)(C)c1ccc(S(=O)(=O)/C=C/C#N)cc1,.,3.7µM*,.,2.5µM*,-22%,-15%
CCn1c(=S)[nH]c2scc(-c3cccs3)c2c1=O,8%,-25%[46.1 µM],-63*,-1%[46.1 µM],-18%,-4%
CCN(Cc1ccncc1)Cc1nc(Cc2ccccc2Cl)no1,11µM*,.,-61*,.,.,.
Cc1ccccc1C(=O)OCc1cc(=O)n2c(C)csc2n1,.,0%[46.1 µM],0,.,-17%,-3%
Cc1c(-c2ccccc2)cnc2c(C)cccc12,11µM*,.,9,.,.,.
Cc1cccc2c1Sc1ccc(Cl)cc1CC2N1CCNCC1 (centres undefined),13µM*,.,.,.,.,.
O=C(CSc1nc2ccsc2c(=O)n1Cc1ccc(C(=O)O)cc1)NCc1ccco1,21%,3%,-26,1%,-7%,-12%
Cc1ccccc1OCc1nnc(SCC(=O)Nc2ccc3nc(SCC(=O)Nc4ccccc4)sc3c2)n1C,1.1µM*,?,-20,?,-10%,-6%
COc1ccc(NC(=O)N(Cc2cc3cc(C)ccc3[nH]c2=O)CC2CCCO2)cc1 (centres undefined),?,.,6,.,.,.
CCCCn1c(=O)c2oc3ccccc3c2n(Cc2ccccc2C)c1=O,.,1%[46.1 µM],-17,.,-24%,-27%
O=C(CCc1nnc2n(Cc3ccccc3Cl)c(=O)c3ccccc3n12)Nc1ccccc1,.,.,-20,-14%[46.1 µM],-20%,-21%
COc1ccc(NC(=O)CC2C(=O)N(c3ccc(C)cc3)C(=O)N2Cc2ccc(C)cc2)cc1 (centres undefined),.,-2%[46.1 µM],2,-7%[46.1 µM],-3%,-8%
CC(C)c1ccc(/C=N/NC(=O)c2ccccn2)cc1,9%,?,69,5µM*,-19%,i
Cc1nc2scc(-c3ccc(C(C)C)cc3)c2c(=O)n1N,-18%,12%,-62*,?,-12%,-12%
Cc1ccc(C)c(CSc2cn(CC(=O)N3CCCC3)c3ccccc23)c1,.,?,25,.,-11%,-8%
Cc1cc(C)cc(-n2nnc(-c3nc(-c4ccc5c(c4)OCO5)no3)c2C)c1,.,1%[46.1 µM],48,.,-10%[7.34 µM],-11%[7.34 µM]
Cc1ccc(S(=O)(=O)N(C)c2cccc3c2S(=O)(=O)N([C@H](C)c2ccccc2)C[C@@H](COCc2ccccc2)O3)cc1,.,.,-65*,.,.,.
CC(C)c1nn2c(=O)cc(COC(=O)c3ccccc3NC(=O)c3cccc(Cl)c3)nc2s1,.,17%[46.1 µM],-30,.,-21%,i
Cc1ccc(C)c(NC(=O)C2CCCN(c3nc4ccccc4s3)C2)c1 (centres undefined),.,-22%[46.1 µM],30,12%[46.1 µM],-11%,-5%
